Measurements published in PubChem BioAssay (NCATS).
Results filed as inconclusive are left out. Active and inactive are the calls of the source. Calls follow the shape of the dose curve; as a rule, active = well fitted curve in either direction with a large enough effect (not every such curve was filed as active); inconclusive = small, poorly fitted or top-dose-only effect, or another doubt; inactive = flat fitted curve, though single readings scatter.

Assay: AP1 Signaling Pathway (AID 357);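 also: ME-180 reporter cells stimulated with EGF at its EC50 level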
Details: ME-180 (cervical carcinoma) AP-1-bla reporter, EGF-induced, beta-lactamase ratio, 5 h; at 17.2 µM (top of the series) unless noted
Outline: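 A ratiometric CCF4 readout (405 nm excitation; 460 and 530 nm emission) quantified AP-1-driven beta-lactamase in ME-180 cells after 5 h with compound and EC50 EGF; AC50 values were derived for activators and inhibitors.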
% is scaled to controls: 0 for no effect and ±100 for the full control effect.

Activity change, negative = inhibition, inactive:
CN(C)C=C1C(=O)c2ccccc2C1=O 6.29%
C=CCN(C)CCCNC(=O)/C=N/O -0.81%
CC(=O)c1c(C(C)=O)c(C)n(NC(=O)c2ccncc2)c1C 2.53%
COc1ccc(C(=O)c2oc3nc(C)cc(C)c3c2N)cc1 -14.2%
COC(=O)c1ccc(Cn2nnc3c(sc4nc(N5CCOCC5)c5c(c43)CCCC5)c2=O)o1 0.759%
COc1ccc(-c2nn3c(-c4ccccn4)nnc3s2)cc1OC -16.2%
COC(=O)c1cc(OC)c(OC)cc1N 0.8%
COc1ccc2c(c1)n([O-])c1c([n+]2=O)CCC1 13.4%
CN(C)C(=O)COn1c(SCC(=O)N(C)C)nc2ccccc2c1=O 6.36%
CCNC(=O)N(C)c1nncnc1C(=O)NC 5.47%
Cc1cc2c(c(=O)n1CC1CCCO1)C(c1ccc3c(c1)OCO3)C(C#N)=C(N)O2 (stereo not drawn) -18.5%
c1cc(-c2nnc3sc(C4CCCCC4)nn23)ccn1 -28.7%
Cc1c(=O)n(OCc2c(F)cccc2F)c2ccccc2[n+]1[O-] -5.17%
Cc1ccccc1COc1ccc(/C(O)=C2/C(=O)C(=O)N(CCCn3ccnc3)C2c2ccco2)cc1 (stereo not drawn) -11.1%
CC(C)OC(=O)C(CC(=O)O)NCc1ccccc1 (stereo not drawn) -7.38%
O=C(Nc1ccc(Cl)cn1)C1CCCN1S(=O)(=O)c1ccccc1 (stereo not drawn) -9.31%
CCOC(=O)c1c(C)cccc1OCC(N)=O -9.84%
COC(=O)c1ccc(C2/C(=C(/O)c3ccc(OC)cc3)C(=O)C(=O)N2c2cc(C)on2)cc1 (stereo not drawn) -14%
CC1(C)CC(=O)C(C2=NC(C)(C)Cc3ccccc32)=C(O)C1 2.44%
COC(=O)CSc1nc(C)c(Oc2ccccc2)c(=O)[nH]1 22.2%
C=C(C)Cn1c(-c2ccc(OC)cc2)nc2ccccc21 -23.2%
C=CCN=C(NC#N)SCCc1ccccc1 -4.76%
CCOC(=O)c1ccc(CC2S/C(=C(\C#N)C(C)=O)NC2=O)cc1 (stereo not drawn) -24.1%
CC(C)OCCCNc1ncnc2c1cnn2-c1ccccc1 -19.6%
CCSc1nnc(NC(NC(=O)c2ccco2)(C(F)(F)F)C(F)(F)F)s1 15.1%
CC(C)CN1C(=O)c2ccc(C(=O)Nc3ccccn3)cc2C1=O -5.2%
CCCCOc1ccc(C)cc1CN(CCO)CCO 27.9%
Cc1cc(C)n(CC2CC(=O)N(c3cc(Cl)cc(Cl)c3)C2=O)n1 (stereo not drawn) -15.1%
Clc1cccc(-c2nn3c(-c4cccc(Cl)c4)nnc3s2)c1 -10.3%
C(=N\n1cnnc1)/c1cccnc1 -4.05%
COc1ccc(C2CC(c3ccc(C)cc3)Nc3nc(N)nn32)cc1 (stereo not drawn) -10.4%
COc1ccc(/C(O)=C2/C(=O)C(=O)N(CCCN(C)C)C2c2ccco2)cc1Cl (stereo not drawn) 9.29%
CCOC(=O)c1[nH]c2cc3c(cc2c1NC(=O)CN1CCC(C)CC1)OCO3 -11.2%
O=C1C=C(O)CC(c2cccs2)C1 (stereo not drawn) -0.0121%
Cc1ccc2cc(CNC(C)(C)C)c(=O)[nH]c2c1 2.11%
Cc1onc(-c2ccccc2Cl)c1C(=O)N1CCN(c2nc3ccccc3s2)CC1 -24.2%
Cc1cc(C)n(C(=O)CNC(=O)C2COc3ccccc3O2)n1 (stereo not drawn) 15.9%
COC(=O)/C=c1/s/c(=C(/C#N)C(=O)N2CCCCC2)n(-c2ccccc2)c1=O 26%
O=C(O)CC(C(=O)OCCOc1ccccc1)N1CCOCC1 (stereo not drawn) -4.83%

Assay: NFAT Signaling Pathway (AID 444);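 also: carbachol stimulus at about its EC50 of 1 µM final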
Details: Jurkat NFAT-bla M1, carbachol, beta-lactamase ratio, 5 h; at 17.2 µM (top of the series) unless noted
Outline: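 Read-out: CCF4 FRET ratio (460 nm/530 nm) after 1 h RT dye loading, used for %activity and AC50 from titration series. Cells: Jurkat NFAT-β-lactamase/M1 line, treated with compound plus 1 uM carbachol for 5 h, 37 °C.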

Activity change, negative = inhibition, inactive:
CN(C)C=C1C(=O)c2ccccc2C1=O 3.97%
C=CCN(C)CCCNC(=O)/C=N/O 2.2%
CC(=O)c1c(C(C)=O)c(C)n(NC(=O)c2ccncc2)c1C 3.09%
COc1ccc(C(=O)c2oc3nc(C)cc(C)c3c2N)cc1 13%
COC(=O)c1ccc(Cn2nnc3c(sc4nc(N5CCOCC5)c5c(c43)CCCC5)c2=O)o1 -21.1%
COc1ccc(-c2nn3c(-c4ccccn4)nnc3s2)cc1OC -21.8%
COC(=O)c1cc(OC)c(OC)cc1N 0.905%
COc1ccc2c(c1)n([O-])c1c([n+]2=O)CCC1 -5.03%
CN(C)C(=O)COn1c(SCC(=O)N(C)C)nc2ccccc2c1=O 14.2%
CCNC(=O)N(C)c1nncnc1C(=O)NC 2.38%
Cc1cc2c(c(=O)n1CC1CCCO1)C(c1ccc3c(c1)OCO3)C(C#N)=C(N)O2 (stereo not drawn) -16.1%
c1cc(-c2nnc3sc(C4CCCCC4)nn23)ccn1 -22.5%
Cc1c(=O)n(OCc2c(F)cccc2F)c2ccccc2[n+]1[O-] -0.573%
Cc1ccccc1COc1ccc(/C(O)=C2/C(=O)C(=O)N(CCCn3ccnc3)C2c2ccco2)cc1 (stereo not drawn) 10.8%
CC(C)OC(=O)C(CC(=O)O)NCc1ccccc1 (stereo not drawn) 10.6%
O=C(Nc1ccc(Cl)cn1)C1CCCN1S(=O)(=O)c1ccccc1 (stereo not drawn) -4.11%
CCOC(=O)c1c(C)cccc1OCC(N)=O 0.392%
COC(=O)c1ccc(C2/C(=C(/O)c3ccc(OC)cc3)C(=O)C(=O)N2c2cc(C)on2)cc1 (stereo not drawn) -13.5%
CC1(C)CC(=O)C(C2=NC(C)(C)Cc3ccccc32)=C(O)C1 2.48%
COC(=O)CSc1nc(C)c(Oc2ccccc2)c(=O)[nH]1 15.3%
C=C(C)Cn1c(-c2ccc(OC)cc2)nc2ccccc21 3.93%
C=CCN=C(NC#N)SCCc1ccccc1 7.9%
CCOC(=O)c1ccc(CC2S/C(=C(\C#N)C(C)=O)NC2=O)cc1 (stereo not drawn) 13.3%
CC(C)OCCCNc1ncnc2c1cnn2-c1ccccc1 12.4%
CCSc1nnc(NC(NC(=O)c2ccco2)(C(F)(F)F)C(F)(F)F)s1 -7.65%
CC(C)CN1C(=O)c2ccc(C(=O)Nc3ccccn3)cc2C1=O 27.9%
CCCCOc1ccc(C)cc1CN(CCO)CCO -9.6%
Cc1cc(C)n(CC2CC(=O)N(c3cc(Cl)cc(Cl)c3)C2=O)n1 (stereo not drawn) -7.21%
Clc1cccc(-c2nn3c(-c4cccc(Cl)c4)nnc3s2)c1 1.34%
C(=N\n1cnnc1)/c1cccnc1 -13.4%
COc1ccc(C2CC(c3ccc(C)cc3)Nc3nc(N)nn32)cc1 (stereo not drawn) 11.6%
COc1ccc(/C(O)=C2/C(=O)C(=O)N(CCCN(C)C)C2c2ccco2)cc1Cl (stereo not drawn) -5.99%
CCOC(=O)c1[nH]c2cc3c(cc2c1NC(=O)CN1CCC(C)CC1)OCO3 3.83%
O=C1C=C(O)CC(c2cccs2)C1 (stereo not drawn) -1.83%
Cc1ccc2cc(CNC(C)(C)C)c(=O)[nH]c2c1 -5.21%
Cc1onc(-c2ccccc2Cl)c1C(=O)N1CCN(c2nc3ccccc3s2)CC1 -4.08%
Cc1cc(C)n(C(=O)CNC(=O)C2COc3ccccc3O2)n1 (stereo not drawn) -7.83%
COC(=O)/C=c1/s/c(=C(/C#N)C(=O)N2CCCCC2)n(-c2ccccc2)c1=O -25.6%
O=C(O)CC(C(=O)OCCOc1ccccc1)N1CCOCC1 (stereo not drawn) -6.82%
